SMN2 splice up: increases expression of the SMN2 splice variant; 210,000 compounds, 2.8% hits; Potency, µM (top dose mostly 46.1 µM), hits mostly activators; AID 1458; HEK293 SMN2-luciferase splicing reporter, luminescence, 30-36 h; note: nearly all actives have a fitted effect of over 55% in size
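HEK293 cells carry an SMN2 minigene-luciferase reporter in which exon 7 inclusion puts luciferase in frame. Cells were seeded at 2000 cells/well, attached for 10-12 hours, then exposed to compounds for 30-36 hours at 37C before ONE-Glo luminescence.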
FLuc modulator: firefly luciferase modulation, counter-screen for miR-21 project; purified FLuc, Km substrates, luminescence inhibition; Potency, µM (highest dose often 57.5 µM), most hits filed as inhibitors; 360,000 compounds, 6.9% hits; AID 588342; note: nearly all actives have a fitted effect of over 55% in size
Target sequence (P08659 whole entry, looked up): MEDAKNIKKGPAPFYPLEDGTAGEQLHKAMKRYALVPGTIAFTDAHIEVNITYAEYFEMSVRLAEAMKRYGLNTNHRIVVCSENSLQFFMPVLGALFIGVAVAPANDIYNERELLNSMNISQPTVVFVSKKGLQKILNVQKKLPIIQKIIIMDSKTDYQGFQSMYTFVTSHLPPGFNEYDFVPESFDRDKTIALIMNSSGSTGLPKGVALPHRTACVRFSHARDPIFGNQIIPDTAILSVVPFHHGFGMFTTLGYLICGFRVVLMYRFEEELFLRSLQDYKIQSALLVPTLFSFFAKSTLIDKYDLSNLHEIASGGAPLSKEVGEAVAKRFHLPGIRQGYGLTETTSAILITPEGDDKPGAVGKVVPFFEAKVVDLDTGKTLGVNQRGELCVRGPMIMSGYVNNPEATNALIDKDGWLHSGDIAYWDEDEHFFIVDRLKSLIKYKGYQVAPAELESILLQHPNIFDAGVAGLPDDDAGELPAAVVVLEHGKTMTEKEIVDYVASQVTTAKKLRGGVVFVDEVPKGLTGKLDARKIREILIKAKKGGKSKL
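Purified P. pyralis luciferase, 10 nM final, with Km-level 10 uM D-luciferin and 10 uM ATP in 50 mM Tris acetate pH 7.5, 10 mM Mg acetate, 0.01% Tween-20, 0.05% BSA; 6-point qHTS titration about 60 µM downward; luminescence read.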
ELG1 genotox: inducers of genotoxicity in HEK293T ELG1-luciferase cells; HEK293T ELG1-luciferase reporter, luminescence, 16 h; Potency, µM (doses to about 46 µM), usual class: activators; 330,000 compounds, 1.3% hits; AID 504466; note: nearly all actives have a fitted effect of over 60% in size
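Luminescence read-out: rising ELG1-luciferase signal, reflecting elevated ELG1 protein under genetic stress, flags genotoxic compounds. Cells were treated for 16 hr at 37 °C before ONE-Glo detection.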
Rab9 prom act: Rab9 promoter activation | Potency, µM (highest dose often 9.22 µM), usual class: activators | Huh7 Rab9 promoter-luciferase reporter, luminescence, 24 h | 320,000 compounds, 2.8% hits; note: nearly all actives have a fitted effect of over 60% in size
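Cells were plated at 1500 per well in reduced-serum medium with 10% FBS and left 2 h. Compound in DMSO was then added for 24 h at 37 °C. Reporter signal was read by luminescence after 10 min with luciferase detection reagent.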
NPC1 promoter act: NPC1 promoter activation | Huh7 NPC1 promoter luciferase reporter, 24 h | AID 485313 | Potency, µM (series often up to 9.22 µM), usual class: activators | 320,000 compounds, 2.4% hits; note: nearly all actives have a fitted effect of over 60% in size
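Luciferase expression driven by the NPC1 promoter was measured in stably transfected Huh7 cells after a 24 h compound incubation, using a luciferase reagent and a luminescence read.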
Of the large screens only hits and unclear results are named; the others gave an inactive call. Shown are actives, neighbours in structure and some others; about 7.5% of the full set was active somewhere. Calls come from the whole dose curve; as a rule, active = well fitted curve in the direction sought with a large enough effect; inconclusive = small, poorly fitted or top-dose-only effect, or another doubt; inactive = no such curve, though single readings can be large; an effect the other way counts as inactive or inconclusive.

COc1ccc(C(=O)/C=C2\NCC3c4ccccc4CCN3C2=O)cc1 (configuration not stated)	FLuc modulator 6µM, Rab9 prom act inconclusive
CCCCOC(=O)c1cc2c(cn1)[nH]c1ccccc12	SMN2 splice up 18µM (no result: FLuc modulator, ELG1 genotox, Rab9 prom act, NPC1 promoter act)
CC(C)Oc1ccc(-c2nc(NCC3CCCO3)c3ccccc3n2)cc1 (configuration not stated)	FLuc modulator 9.5µM (no result: SMN2 splice up)
CCOC(=O)C(C)/C(C)=N/NC(=O)c1cc2ccccc2cc1O (configuration not stated)	SMN2 splice up inconclusive, FLuc modulator inconclusive
Cc1ccc2c(c1)C(c1ccccc1)N(C(=O)c1ccc(Br)cc1)CC(=O)N2 (configuration not stated)	none (no result: SMN2 splice up)
COc1cccc(CNC(=O)c2cccc(Br)c2)c1	none
COc1ccc(C2=NC(c3ccccc3)CO2)cc1 (configuration not stated)	SMN2 splice up inconclusive, FLuc modulator 1.5µM, ELG1 genotox inconclusive, Rab9 prom act 3.5µM, NPC1 promoter act 3.2µM
O=C(CN1C(=O)NC2(CCCC2)C1=O)Nc1nc2ccccc2s1	FLuc modulator inconclusive (no result: SMN2 splice up)
COCCCNC(=O)CC(c1cc(OC)c(OC)c(OC)c1)N1Cc2ccccc2C1=O (configuration not stated)	none (no result: SMN2 splice up, ELG1 genotox, Rab9 prom act, NPC1 promoter act)
CC1CCN(c2nc3ccccc3nc2N2CCC(C)CC2)CC1	none (no result: ELG1 genotox, Rab9 prom act, NPC1 promoter act)
Cc1cc(NC(=O)COc2ccccc2C)no1	FLuc modulator 17µM, ELG1 genotox inconclusive, Rab9 prom act 3.2µM, NPC1 promoter act 3.2µM (no result: SMN2 splice up)
Cc1ccc(-c2n[nH]c(=O)c3ccccc23)cc1S(=O)(=O)N(C)C	none (no result: SMN2 splice up)
COc1ccc(-c2ccc(SCC(=O)NCc3ccco3)nn2)cc1OC	FLuc modulator 21.3µM
CN(C)c1ccc(NC(=O)CCSc2nc(-c3ccco3)cc(C(F)(F)F)n2)cc1	FLuc modulator 9.53µM (no result: ELG1 genotox, Rab9 prom act, NPC1 promoter act)
COc1ccc2c(c1)OC1(O)COc3cc(OC)c(OC)cc3C1=C2 (configuration not stated)	none (no result: FLuc modulator, ELG1 genotox, Rab9 prom act, NPC1 promoter act)
N=C(N)SC(c1ccccc1)c1ccccc1	none (no result: FLuc modulator, ELG1 genotox, Rab9 prom act, NPC1 promoter act)
COc1cccc(-n2c(SCC(=O)N3CCc4ccccc43)nc3c([nH]c4ccccc43)c2=O)c1	none (no result: SMN2 splice up, ELG1 genotox, Rab9 prom act, NPC1 promoter act)
Cc1ccc2c(C)ccc(O)c2n1	none
COc1ccccc1NC(=O)c1c[nH]c2ccccc12	FLuc modulator 21.3µM, ELG1 genotox inconclusive, NPC1 promoter act inconclusive (no result: SMN2 splice up)
CCCc1nn2cc(-c3ccc(C)c(C)c3)nc2s1	SMN2 splice up 1.3µM, FLuc modulator 0.19µM (no result: ELG1 genotox, Rab9 prom act, NPC1 promoter act)
Cc1nc2cc(-c3ccc(Cl)cc3)nn2c(NCCN(C)C)c1C	FLuc modulator 13µM, ELG1 genotox inconclusive, NPC1 promoter act inconclusive (no result: SMN2 splice up)
C[C@H](NS(=O)(=O)c1ccc(Cl)cc1)C(=O)OCC(=O)NC(=O)Nc1ccc2c(c1)OCCO2	SMN2 splice up inconclusive, FLuc modulator 17µM, ELG1 genotox inconclusive
COc1ccc(OCc2nc3ccccc3n2Cc2ccc(C(C)(C)C)cc2)cc1	SMN2 splice up 11µM, FLuc modulator 9.5µM (no result: ELG1 genotox, Rab9 prom act, NPC1 promoter act)
O=C(NCC1CCCO1)c1ccccc1-c1nc(-c2ccccc2)no1 (configuration not stated)	FLuc modulator inconclusive
CNC(=O)C1CCN(S(=O)(=O)c2c(C)noc2/C=C/c2ccc(OC)cc2)CC1	none (no result: SMN2 splice up)
O=C(NCCn1ccc2ccccc21)c1ccc(S(=O)(=O)N2CCOCC2)cc1	none
Cc1ccccc1-c1ccc(C(=O)NCc2ccccc2)o1	FLuc modulator 27µM
COc1ccc(NC(=O)c2csc(Cc3ccc(Cl)cc3)n2)cc1	FLuc modulator 24µM
COc1ncccc1-c1nnn(-c2ccc(C)cc2)n1	FLuc modulator 4.3µM, ELG1 genotox 9.2µM, Rab9 prom act 3.2µM, NPC1 promoter act 3.2µM (no result: SMN2 splice up)
Cc1cccc(Cn2c(=O)n(Cc3ccc4c(c3)OCO4)c(=O)c3oc4ccccc4c32)c1	none (no result: SMN2 splice up, ELG1 genotox, Rab9 prom act, NPC1 promoter act)
Cc1cc(C(=O)CN2C(=O)NC3(CCCCC3)C2=O)c(C)n1Cc1ccco1	SMN2 splice up 11µM, FLuc modulator 7.6µM, ELG1 genotox 6.5µM, Rab9 prom act 1.4µM, NPC1 promoter act 2.2µM
COc1cccc(C(=O)/C=C2\NCCc3cc(OC)c(OC)cc32)c1	FLuc modulator inconclusive (no result: SMN2 splice up)
Cn1c(CNC(=O)c2ccc3c(c2)OCO3)nnc1SCC(=O)Nc1ccccc1F	FLuc modulator inconclusive (no result: SMN2 splice up)
N#Cc1c(/N=C/c2cccs2)sc2c1CCCCC2	FLuc modulator 0.379µM, ELG1 genotox 0.517µM, Rab9 prom act 2µM, NPC1 promoter act 3.55µM
CC(C)CNC(=O)c1cc(-c2ccc3c(c2)OCO3)on1	FLuc modulator 1.9µM, ELG1 genotox inconclusive, Rab9 prom act 0.5µM, NPC1 promoter act 0.56µM (no result: SMN2 splice up)
Cc1ccc(OCCSc2nc3ccccc3n2CC(=O)N2CCOCC2)cc1	none (no result: SMN2 splice up, ELG1 genotox, Rab9 prom act, NPC1 promoter act)
COc1ccc(-c2cc(C(=O)NCC3CCCO3)c3ccccc3n2)cc1 (configuration not stated)	FLuc modulator 12µM

From PubChem BioAssay
